Drawing on the supplement of paper PMC10941209, this text covers parasite survival for 39 molecules.

Structures are written as SMILES. Unmarked numbers belong to inactive results.

The subject of this assay is Toxoplasma gondii RH 2F1 tachyzoites (intracellular in HFF). The assay is described as follows: parasite survival relative to DMSO control; higher = less antiparasitic activity, active = 20 or less. The note with it: 1 µM; 72 h. In a few lines: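 Intracellular Toxoplasma gondii RH-2F1 tachyzoites, which express β-galactosidase, were grown in HFF cells (5 × 10^3 cells/well, 96-well plates) infected with 5 × 10^3 parasites in D2 medium for 3 h, then treated with compound at 1 μM for 72 h at 37°C in 5% CO2. Cells were lysed for 15 min, then CPRG was added and absorbance read at 570 nm after 30 min. Survival is the signal as a percentage of DMSO-treated infected controls, from 2 or more biological replicates.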
Consider `O=C(O)C[C@H]1CC[C@H](c2ccc(-c3ccc(Nc4ccc(C(F)(F)F)nc4)cn3)cc2)CC1`, for which the parasite survival was 42.6%.
The figure for `Nc1nc2c(ncn2COCCO)c(=O)[nH]1` is 67.4%; for `CC1CN(c2ncnc3c2c(-c2ccccc2)cn3-c2ccc(F)cc2)CC(C)O1` (centres undefined) it is 34.4%; for `CCC(CC)[C@H](NC(C)=O)[C@@H]1[C@H](O)[C@@H](C(=O)O)C[C@H]1NC(=N)N` it is 69.6%.
Then `c1cc(CN2CCCNCCNCCCNCC2)ccc1CN1CCCNCCNCCCNCC1`, with 91.5%; and `NC(=O)C(c1ccccc1)(c1ccccc1)[C@H]1CCCN(CCc2ccc3c(c2)CCO3)C1`, with 67%.
Then `NC(=O)c1c(N)sc2c1CCCCC2`, with 48.8%.
With `CCCCN1C[C@H](O)[C@@H](O)[C@H](O)[C@H]1CO`, the parasite survival was 61.5%.
Then `CCN(CC)CCCC(C)Nc1ccnc2cc(Cl)ccc12` (centres undefined), with 70.6%; and `Cc1ccc(S(=O)(=O)Nc2cccc3cccnc23)cc1`, with 4.22% (active); and `CO[C@@]1(NC(=O)Cc2cccs2)C(=O)N2C(C(=O)O)=C(COC(N)=O)CS[C@@H]21`, with 61.6%.
The figure for `Nc1nc(NC2Cc3ccc(F)cc3C2)nc(N2CCCCC2)n1` (centres undefined) is 41.9%; for `Cc1[nH]c2ccccc2c1CCNCc1ccc(/C=C/C(=O)NO)cc1` it is 4.12% (active).
Take `Clc1cccc(-c2nnc(-c3ccccc3)o2)c1`: the parasite survival is 62.8%.
The figure for `OB1OCc2cc(Cl)ccc21` is 57.2%; for `CCc1ccccc1OCCN1CCCCCC1` it is 47.2%.
As for `COc1ccc(C[C@@H](C)[C@@H](C)Cc2ccc(OC)c(OC)c2)cc1OC`, the parasite survival was 77.7%.
Then `COc1ccccc1CN[C@H]1C2CCN(CC2)[C@H]1C(c1ccccc1)c1ccccc1`, with 37.5%; and `CCC[C@@H]1C[C@@H](C(=O)N[C@@H]([C@H]2O[C@H](SC)[C@H](O)[C@@H](O)[C@H]2O)[C@H](C)Cl)N(C)C1`, with 16.1% (active).
The figure for `Nc1nc(N)c2c(Sc3ccccc3)cccc2n1` is 11.4% (active); for `O=S(=O)(NCB(O)O)c1ccc(-c2nnn[nH]2)cc1C(F)(F)F` it is 34.1%; for `CC(C)(C)c1cccc(-c2nc3cc(C(=N)N)ccc3[nH]2)c1O` it is 50.5%.
The figure for `CC(C)(C)NC(=O)N[C@H](C(=O)N1C[C@H]2[C@@H]([C@H]1C(=O)NC(CC1CCC1)C(=O)C(N)=O)C2(C)C)C(C)(C)C` (some centres undefined) is 48.5%; for `CCOc1ccc(C(=O)NCCc2ccccc2)cc1` it is 60.8%.
Consider `O=C(NC(=O)N1CCCc2ccccc21)c1ccc(Cl)cc1Cl`, for which the parasite survival is 55.9%.
Then `NNC(=O)c1ccncc1`, with 63.2%.
Then `Oc1ccc2[nH]c(-c3ccccc3)nc2c1`, with 66.2%; and `CC(C)Oc1ccc(-c2nc(-c3cccc4c3CC[C@@H]4NCCO)no2)cc1C#N`, with 41.9%; and `CNCC(=O)OCc1cccnc1N(C)C(=O)OC(C)[n+]1cnn(C[C@](O)(c2cc(F)ccc2F)[C@@H](C)c2nc(-c3ccc(C#N)cc3)cs2)c1` (some centres undefined), with 35.6%.
With `CC(C)c1cc2c(cc1S(=O)(=O)O)[C@@]1(C)CCC[C@@](C)(C(=O)O)[C@@H]1CC2`, the parasite survival was 74.6%.
Then `CCc1cc(CCCOc2c(C)cc(-c3noc(C(F)(F)F)n3)cc2C)on1`, with 55.4%.
Consider `CCCCc1ccc(-c2nc(C)c(C(=O)OC)s2)cc1`, for which the parasite survival is 64%.
The figure for `O=C(NNC(=S)Nc1ccc(Cl)cc1)c1ccncc1` is 65%; for `CCC[C@H](NC(=O)[C@@H]1[C@H]2CCC[C@H]2CN1C(=O)[C@@H](NC(=O)[C@@H](NC(=O)c1cnccn1)C1CCCCC1)C(C)(C)C)C(=O)C(=O)NC1CC1` it is 46.8%.
The figure for `O=C(N[C@H](CCS)C(=O)N[C@H](Cc1ccccc1)C(=O)O)c1cc2ccccc2[nH]1` is 45.8%; for `Cc1ccccc1NC(=O)Nc1cccc([N+](=O)[O-])c1` it is 24.2%; for `Fc1ccc(-n2cc(Cn3c(-c4cccc(F)c4)nc4ccccc43)nn2)cc1` it is 50.1%.
Then `CCCC1(C2CC2)c2cc(Cl)ccc2NC(=O)N1C` (centres undefined), with 70.4%; and `C[C@@H](O)[C@H](N)C(=O)NS(=O)(=O)c1cccc(-c2ccc3[nH]ncc3c2)c1`, with 40.1%.
